This is one part of a sample in which hits are shown more often than they occur.
ST2 IL33 inh: blocks human ST2 binding to IL-33; Q01638; AlphaLISA ST2-Fc/biotin-IL-33 interaction, 1 h; inhibition, % for hits at 17 µM; hit rate 2.3% among 78,000; AID 1259354; in the data active means inhibition above about 30%
Target sequence (Q01638 whole entry, looked up): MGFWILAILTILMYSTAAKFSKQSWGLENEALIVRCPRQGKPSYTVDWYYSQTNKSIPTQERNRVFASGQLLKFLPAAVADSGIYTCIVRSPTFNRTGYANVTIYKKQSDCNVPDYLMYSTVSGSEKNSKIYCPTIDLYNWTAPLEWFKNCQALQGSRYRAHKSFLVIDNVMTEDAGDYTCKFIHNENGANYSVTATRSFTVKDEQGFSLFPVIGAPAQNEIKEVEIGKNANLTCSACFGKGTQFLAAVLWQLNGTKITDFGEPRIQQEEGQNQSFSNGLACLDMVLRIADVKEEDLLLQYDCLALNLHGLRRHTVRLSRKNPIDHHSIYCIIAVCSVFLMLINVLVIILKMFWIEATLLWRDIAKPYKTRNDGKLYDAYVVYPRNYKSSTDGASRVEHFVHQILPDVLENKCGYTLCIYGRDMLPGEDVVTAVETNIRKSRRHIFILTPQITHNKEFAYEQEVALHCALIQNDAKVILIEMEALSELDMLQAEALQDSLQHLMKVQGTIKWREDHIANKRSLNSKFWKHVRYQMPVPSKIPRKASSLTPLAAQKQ
Large screens that a line does not name were inactive.

CCN(CC)c1ccc(C(=O)Nc2nc3ccc4sc(C)nc4c3s2)cc1	none
Cc1ccc(C)c(NCC(O)Cn2c(C)c(C)c3ccccc32)c1 (stereo not given)	none
COc1ccc(-c2ncc(CN3CCCC(Nc4ccc(F)cc4)C3)cn2)cc1 (stereo not given)	none
COc1ccc(C2CC(=O)C3=C(C2)Nc2ccccc2NC3c2cccs2)cc1OC (stereo not given)	none
Cc1ccc2c(c1[N+](=O)[O-])C(=O)c1ccccc1C2=O	none
COc1cccc(/C=C2/SC(N3CCCC3)=NC2=O)c1OC	none
Cc1cccc(N2CCN(S(=O)(=O)c3ccc4c(c3)c(=O)n(C)c(=O)n4C)CC2)c1C	none
COc1ccc(/C=C(\C#N)[N+](=O)[O-])cc1	none
COc1ccc(-n2nc3cc(C)c(NC(=O)c4ccc(Cl)c([N+](=O)[O-])c4)cc3n2)cc1	none
COCCCNc1nc2c(c(=O)n(C)c(=O)n2C)n1Cc1ccc(C)cc1	none
CCOc1ccc(S(=O)(=O)NCC(=O)O)cc1	none
CCOc1ccccc1C1C(C(=O)OCCSCC)=C(C)NC2=C1C(=O)CC(C)(C)C2 (stereo not given)	none
O=C(Cn1c(=O)c2sccc2n(Cc2ccc(Cl)cc2)c1=O)NCc1ccco1	none
Cc1cccn2c(CC(=O)N(C)C(C)c3nccs3)cnc12 (stereo not given)	none
COc1cc(/C=C/c2c([N+](=O)[O-])c(=O)n(C)c(=O)n2C)ccc1OCc1ccccc1	none
CC1=C(C(=O)OCC2CCCCC2)C(c2ccc(Cl)c(Cl)c2)NC(=O)N1 (stereo not given)	none
COc1cccc(NC(=O)c2ccccc2NC(=O)CCC(=O)O)c1	none
C#CCOc1nc2c(c(=O)n(C)c(=O)n2C)n1Cc1ccccc1Cl	none
COc1ccc(CCN2C(=O)CCC2(C)C(=O)NC2CCC(C)CC2)cc1OC (stereo not given)	none
CCNC(=O)O[C@@H]1CO[C@H]2[C@@H]1OC[C@@H]2NC(=O)Nc1ccc(C(C)C)cc1	none
N#Cc1nc(COc2ccccc2Cl)oc1N1CCCCC1	ST2 IL33 inh 65%
Cc1ccc(-n2nc3ccc(NC(=O)c4ccccc4F)cc3n2)cc1	none
Cc1ccc(C)n1-c1ccc(OCC(=O)O)cc1	ST2 IL33 inh 64%
O=[N+]([O-])c1ccc(N2CCN(Cc3ccsc3)CC2)cc1	none
Cc1cccc(N2C(=O)CC(N3CCN(c4ccc(F)cc4)CC3)C2=O)c1 (stereo not given)	none
O=c1c2ccccc2cnn1CCOCCOc1ccccc1	none
CC1(C)OC(=O)C(=CNc2cccc(C(=O)O)c2)C(=O)O1	ST2 IL33 inh 33.0%
CC1C(c2ccccc2)NCCC1(O)C#N (stereo not given)	none
CCNC(=O)O[C@@H]1CO[C@H]2[C@@H]1OC[C@@H]2NC(=S)Nc1cccc(C#N)c1	ST2 IL33 inh 92%
Cc1cc(Cl)ccc1OCC(=O)N1CCCC1	none
Cc1cc(C)c(S(=O)(=O)N=C2C=CC(=O)c3ccccc32)cc1C	ST2 IL33 inh 47.0%
CCSc1nc(CC(=O)NCc2ccccc2-n2cccn2)cs1	none
Cn1cncc1-c1nnc([C@H]2CCN(CCCc3ccccc3)C2)o1	none
CCOc1cc(/C=C(\C#N)c2nn(-c3ccccc3)c(N)c2C#N)cc(Br)c1OC	ST2 IL33 inh 31%
COc1ccc(NC2(C(=O)N3CCOC(CN)C3)CCCC2)cc1 (stereo not given)	none
CCc1ccc(C2NC(=O)NC(C)=C2C(=O)OCCSC)cc1 (stereo not given)	none
Cc1ccccc1-c1nc(CN2CCC(C(=O)N3CCC4(CC3)OCCO4)CC2)c(C)o1	none
Cc1ccc(C(=O)CSCC(=O)Nc2ccccc2)s1	none
CCCCCN1C(=O)C(=O)c2cc(Br)ccc21	ST2 IL33 inh 46.0%
COc1ccc(C(=O)Nc2cccc(-c3nc4cc(C)ccc4o3)c2)cc1[N+](=O)[O-]	none
Cc1cc2c(cc1[N+](=O)[O-])C(=O)c1cc3ccccc3nc1-2	ST2 IL33 inh 36%
CCCOc1ccc2oc(=O)c3c(c2c1)CCCN3C(=O)CN1CCN(C(=O)c2ccco2)CC1	none
Oc1ccc(Nc2nc(-c3ccccn3)cs2)cc1	none
CN(Cc1ccc(Sc2nncn2C)o1)C1CCCN(Cc2ccccc2F)C1 (stereo not given)	none
Cc1cc(C)c(S(=O)(=O)N2CCCC2=O)c(C)c1	none
CC(C)Cc1cc(C(=O)NC2CCCC2)no1	none
CCC(C)c1ccc(OCCCCN2CCN(C)CC2)cc1 (stereo not given)	ST2 IL33 inh 39%
Cc1cnccc1N1CCCN(C(=O)c2ccccc2C2CCNC2)CC1 (stereo not given)	none
CCc1ccc2c(c1)C1(NN=C(c3ccc(C)cc3)S1)C(=O)N2 (stereo not given)	ST2 IL33 inh 45%
COc1ccc(CNC(=O)C[C@@H]2CCNC[C@@H]2Cc2cc(-c3ccc(C(C)(C)C)cc3)on2)cc1	ST2 IL33 inh 47.0%
O=[N+]([O-])c1cc2c(cc1C=Nc1ccc(Cl)c(C(F)(F)F)c1)OCO2	none
CC(=O)NC(=O)c1cc2ccccc2oc1=Nc1ccc(F)cc1	none
Cc1ccc(C(=O)NCCC(=O)N2CCc3nc(C)n(C)c(=O)c3CC2)cc1	none
O=C1OC(Nc2nc(-c3cccc([N+](=O)[O-])c3)cs2)c2ccccc21 (stereo not given)	none
O=[N+]([O-])c1ccccc1CN1CCN(c2ncccn2)CC1	ST2 IL33 inh 31.0%
Cn1c(=O)c2c(nc(SCC(=O)O)n2Cc2cc3c(cc2Cl)OCO3)n(C)c1=O	ST2 IL33 inh 37%
Cc1cc(C)n2ncc(C(=O)NC3CC(=O)N(C4CCCCCC4)C3)c2n1 (stereo not given)	none
CCOc1ccc(-c2nc3s/c(=C\c4ccc(Cl)cc4)c(=O)n3n2)cc1	none
CCOC(=O)c1c(C)n(C)c2ccc(OC(=O)c3cccc(OC)c3)cc12	none
O=[N+]([O-])c1ccccc1CN1CCN(c2ccccn2)CC1	none
Cc1cccc(N(CC(=O)Nc2ccc(F)cc2)S(=O)(=O)c2ccccc2)c1C	ST2 IL33 inh 38%
CN(C)c1ccc(-c2nc3cc(NC(=O)Cc4ccccc4)ccc3o2)cc1	none
CCN(c1ccccc1)S(=O)(=O)c1ccc(OC)c(OC)c1	none
O=C(Oc1ccccc1)c1cc2c3c(c1O)C1C=CCC1CN3CC1CC=CC21 (stereo not given)	none
CN(C)c1ccc(NC(=O)CCC2CCCCC2)cc1	ST2 IL33 inh 67%
COCc1nc(N(C)CCc2scnc2C)c2cnn(C)c2n1	none
O=[N+]([O-])c1ccc(NS(=O)(=O)c2ccc(Br)cc2)cc1	none
Cc1cc(N2CCN(C)CC2)nc2ccc(NC(=O)CCC(=O)N3CCCC3)cc12	none
COc1cc2oc(-c3ccccc3)cc(=O)c2c(O)c1OC	none
O=C(O)c1cccc(NC(=O)c2ccc(C(=O)Nc3cccc(C(=O)O)c3)cc2)c1	none
Cc1cc(S(=O)(=O)N=C2C=CC(=O)c3ccccc32)ccc1Cl	ST2 IL33 inh 42.0%
O=C(Cn1c(=O)[nH]c2ccsc2c1=O)NC1CCCCCCC1	none
COc1ccc([N+](=O)[O-])cc1NC(=O)COc1ccc(C)cc1Br	none
Cn1c(=O)cc(SCC(=O)N2CCN(c3cccc(Cl)c3)CC2)c2ccccc21	none
CC(C)=CCc1cc2c(c(CC=C(C)C)c1O)OCC1c3ccc(O)cc3OC21 (stereo not given)	none
Cc1ccc2[nH]c3c(c2c1)CCCC3=O	none
O=C(Nc1cccc2c1CCCC2)C(NS(=O)(=O)c1cccs1)c1ccccc1 (stereo not given)	none
COc1cc(OC)cc(C(=O)Nc2ccc(Nc3nc(C)cc(N(C)C)n3)cc2)c1	none
CCOc1ccc(S(=O)(=O)N(CC)c2ccccc2)c2cccnc12	none
CCCc1cc(=O)oc2cc(OCc3ccc(C(=O)OC)cc3)ccc12	none
Cc1ccc(-c2csc3ncnc(N4CCN(c5ccccn5)CC4)c23)cc1	none
O=C(Nc1ccccc1)c1ccc(S(=O)(=O)N2CCCCC2)cc1	none
